Mtb hypoxia inh = inhibitors of hypoxia-regulated fluorescent reporter in Mycobacterium tuberculosis | M. tuberculosis hypoxia-regulated fluorescent reporter, fluorescence | fluorescence inhibition, % (concentration not given with the values) | 300,000 tested, 0.1% active | AID 1159583; in the data active = fluorescence inhibition mostly above about 23%, no sharp cut-off; inactive = mostly below about 17%
RN4220 kill = kills Staphylococcus aureus RN4220 | S. aureus RN4220 growth, OD600, 16 h | 330,000 tested, 0.33% active | inhibition, % (concentration not given with the values) | AID 1259311; in the data active = inhibition above about 85%;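 note: plate controls were untreated cells for no effect and reference antibiotic for full effect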
MazF activator = MazEF (E. coli) toxin RNase activation; P0AE70; FAM/BHQ RNA-DNA oligo cleavage fluorescence, 5 h; activation, % at 20 µM; 350,000 tested, 0.32% active; AID 504720; in the data active = activation above about 50%
PfHsp40 yeast = restores yeast growth despite PfHsp40 toxicity | S. cerevisiae expressing PfHsp40, growth rescue, ATP luminescence | growth rescue, % at 12.5 µM | 340,000 tested, 0.68% active | AID 504582; in the data active = growth rescue above about 28%, passing the limit was not always enough;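 note: yeast W303a lacking pdr1 and pdr3 grown in galactose medium; growth measured after three days at 30 °C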
Sa ugtP lethal = kills S. aureus RN4220 lacking UgtP; S. aureus RN4220 ugtP deletion, OD600 growth, 16 h; growth inhibition, % (no concentration beside the values); 330,000 tested, 0.54% active; AID 1259309; in the data active = growth inhibition above about 68%;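 note: plate controls were untreated wells for no effect and antibiotic for full effect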
TcdB inh = inhibitors of Clostridioides difficile toxin B glycohydrolase. TcdB glycohydrolase enzymatic assay, plate reader. inhibition, % at 9.99 µM. 350,000 tested, 0.24% active. AID 652162; in the data active = inhibition above about 10%
* marks the source's active call; other numbers are inactive results; · = no result given; ! = repeats disagree. Sampled rows, rich in hits. Any-hit rate of the full collection: about 1.3%.

SMILES	Mtb hypoxia inh	RN4220 kill	MazF activator	PfHsp40 yeast	Sa ugtP lethal	TcdB inh
CN(C)c1ccc(/C=C/c2ccc3ccccc3[n+]2C)cc1	11	97*	11	53*	95*	·
CC(=NNS(=O)(=O)c1ccc([N+](=O)[O-])cc1)c1c[nH]c2ccccc12	-2	5	·	·	4	·
O=C(Nc1nnc(-c2ccccc2)o1)c1ccc(Cl)cc1	6	96*	4	252*	99*	·
CC(Cc1cccs1)NC(=O)Nc1ccc(Cl)c(Cl)c1 (configuration not stated)	-3	18	44	131*	-21	·
Cc1ccc(NC(=O)c2ccc(NCC3CCCO3)c([N+](=O)[O-])c2)cc1Cl (configuration not stated)	·	-3	267*	1	7	·
S=c1[nH]nc(NC2CCCCC2)s1	·	·	5	·	·	18*
CNC(=O)C[C@H]1CC[C@@H]2[C@@H](COc3ccc(NC(=O)c4cccc(OC)c4)cc3C(=O)N2C)O1	·	·	·	·	·	12*
C[C@@H]1CCCCO[C@@H](CN(C)S(=O)(=O)c2ccccc2)[C@@H](C)CN([C@@H](C)CO)C(=O)c2cc(NS(=O)(=O)c3ccc(Cl)cc3)ccc2O1	·	·	·	·	·	1
O=C(O)CC(Cc1ccc(Cl)cc1)C(=O)Nc1ccc([N+](=O)[O-])cc1 (configuration not stated)	14	5	-2	0	11	·
COCC(=O)N1CC[C@@H]2[C@H]1c1cc(-c3ccccc3)ccc1N(C)[C@H]2CO	·	·	·	·	·	11*
Cc1ccc(S(=O)(=O)Oc2ccccc2/C=C2/SC(=O)NC2=O)cc1	-2	55	-9	0	46	10*
CO[C@@]1(NC(=O)C2SC(=C(C(N)=O)C(=O)O)S2)C(=O)N2C(C(=O)O)=C(CSc3nnnn3C)CS[C@@H]21 (some centres not stated)	·	·	-3	-1	·	0
Cc1ccc(CNC(=O)CSc2ccc(-c3ccccn3)nn2)cc1	12	4	4	219*	15	1
S=C(Nc1cccc(Cl)c1)Nc1cccc2cnccc12	-3	-11	4	31*	-27	·
CCOC(=O)c1sc(N2C(=O)C(O)=C(C(=O)c3ccc(C)o3)C2c2ccc(OC)c(OC)c2)nc1C (configuration not stated)	1	10	-7	42*	25	0
COc1cc(C(=O)Nc2cc(S(=O)(=O)N3CCOCC3)ccc2N2CCOCC2)ccc1OC(F)F	23*	5	11	0	0	2
O=C(NN=Cc1ccc([N+](=O)[O-])o1)C1CC1	3	20	·	·	22	·
COc1ccccc1NC(=S)NC1CCCC1	-2	3	2	6	9	-1
Cc1ccc(Cn2cc(C=NNc3ccc([N+](=O)[O-])cn3)c3ccccc32)cc1	16	-7	·	·	-20	·
CCN1CC2C3C(=O)N(Cc4ccccc4)C(=O)C3[C@](Cc3ccccc3)(C1=O)N2C(=O)c1ccccc1 (some centres not stated)	-5	3	·	·	-6	·
CN1CCN(c2c(F)cc3c(=O)c(C(=O)O)cn4c3c2OCN4C)CC1	·	99*	-5	0	99*	1
CCOC(=O)c1ccc(N2C(=O)CC(N3CCCC(C)C3)C2=O)cc1 (configuration not stated)	-4	7	-1	585*	2	-11
S=C(NN=C(c1ccccc1)c1ccccn1)N(Cc1ccccn1)Cc1ccccn1	·	·	2	135*	·	-2
COc1ccc(C2=Nc3nc(-c4ccccc4)cn3C(c3ccc(OC)cc3)C2)cc1 (configuration not stated)	-3	-8	-8	2	85*	2
FC(F)(F)c1cccc(N2CCc3cn[nH]c32)c1	-7	31	-3	292*	19	·
SMILES	Mtb hypoxia inh	RN4220 kill	MazF activator	PfHsp40 yeast	Sa ugtP lethal	TcdB inh
COc1ccc(C=NNC(=O)c2cc3c(ccc4ccccc43)o2)c(OC)c1	-6	0	·	·	-5	·
O=C(CCSc1nnc(-c2ccncc2)o1)Nc1ccc(Cl)cc1	5	4	2	197*	0	·
Cc1cc2cc(C#N)c(SCC(=O)Nc3nonc3C)nc2cc1C	3	5	63*	3	-5	1
CCNC(=O)C[C@@H]1CC[C@H]2[C@H](COc3ccc(NC(C)=O)cc3C(=O)N2C)O1	·	·	·	·	·	10*
OCC1CCCN(C(=S)Nc2ccc(Nc3ccccc3)cc2)C1 (configuration not stated)	10	4	-18	0	-3	11*
O=c1c(O)c(-c2ccccc2)oc2ccccc12	·	·	0	219*	·	1
CC(C)COc1ccc(/C(=N/O)c2ccccc2)cc1	·	·	0	4	·	·
O=CN(c1ccccc1)c1ccc2ccccc2c1	8	15	-12	2	8	13*
CN(C)N=Cc1ccc([N+](=O)[O-])cc1[N+](=O)[O-]	0	6	·	·	0	·
C=CCN1C(=O)S/C(=C\c2ccc(N3CCOCC3)cc2C)C1=O	8	6	103*	-1	-3	·
Cc1nc(NC(=O)/C=C/c2ccc(Cl)cc2Cl)sc1C(=O)N(C)C	5	3	79*	-2	13	0
CN(Cc1ccccc1)C(=O)COC(=O)c1cc([N+](=O)[O-])ccc1N1CCOCC1	12	3	14	0	5	1
CCC(CC)NC(=O)CON=Cc1ccc(Cl)cc1Cl	8	6	·	·	-2	·
CC(C)Sc1nnc(NC(=O)c2ccco2)s1	6	10	0	0	7	22*
Cc1cc(C)cc(NC(=S)Nc2ccc(Cl)c(Cl)c2)c1	13	100*	-10	-1	101*	1
CCCCCCSc1ccc(-c2nc3cnccn3c2NCCCC)cc1	·	·	-20	37*	·	2
O=C(NN=Cc1cccc(O)c1)c1ccc(COc2cccc3cccnc23)cc1	-5	-1	·	·	-2	·
Cc1nc(S(=O)(=O)N(C)Cc2ccccc2)c(C#N)c(C)c1Cl	·	1	3	1	1	64*
CC(=NOCC(=O)OC(C)C(=O)Nc1ccc(C)c(S(=O)(=O)N2CCOCC2)c1)c1ccc2c(c1)OCO2 (configuration not stated)	6	5	·	·	1	·
COc1ccc(CNC(=O)COC(=O)c2cccn2C)cc1	10	-2	2	-1	-5	1
CCCCC[n+]1cccc2c3ccccc3ccc21	·	·	7	0	·	1
C[C@@H]1CN([C@@H](C)CO)C(=O)c2cc(NC(=O)NC3CCCCC3)ccc2O[C@@H](C)CCCCO[C@@H]1CN(C)C(=O)c1ccccc1	·	·	·	·	·	0
Cc1ccc(N=Nc2ccc(O)c3ncccc23)cc1	5	36	12	-1	-5	1
COc1ccc2c3c(n(C)c2c1)[C@@H](CO)N(C(=O)c1ccc(F)cc1)CC31CCN(C(C)=O)CC1	·	·	·	·	·	0

Bioassay records: PubChem BioAssay, several laboratories
